Laboratory results reported in PubChem BioAssay (NCATS).
“And” between values parts separate entries of the source, which are not always exact repeats. Identical values can stand only once. Results filed as inconclusive are left out. Some compounds were tested as several samples or in several runs, with calls that do not always agree. The source made the active and inactive calls. Unless noted, calls follow the shape of the dose curve; as a rule, active = well fitted curve in the direction sought with a large enough effect; inconclusive = small, poorly fitted or top-dose-only effect, or another doubt; inactive = no such curve, though single readings can be large; an effect the other way counts as inactive or inconclusive.

What was measured:
[1] = NS1 protein of Zika virus - qHTS assay to identify small molecule inhibitors in human HEK 293 cells (AID 1347053); also: nearly all actives have a fitted effect of over 55% in size; also: potency is read from the fitted curve at half-maximal effect
Method in brief: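 Read-out is a two-antibody TR-FRET for ZIKV NS1, normalized between uninfected cells and infected cells. Compound added 1 h before MR766 infection at MOI 0.5; human HEK 293 cells incubated 24 h, 37 C.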

[2] = qHTS of pediatric cancer cell lines to identify multiple opportunities for drug repurposing: Primary screen for DAOY cells (AID 1347090); also: nearly all actives have a fitted effect of over 55% in size; also: potency is read from the fitted curve at half-maximal effect
Method in brief: (§1)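 Cell viability, CellTiter-Glo luminescence; 500-1,000 cells/well, 8- or 11-point titration, 48 h compound exposure at 37 degrees C, 5% CO2. Controls: DMSO neutral, bortezomib 2.3 µM final as positive.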

[3] = qHTS of pediatric cancer cell lines to identify multiple opportunities for drug repurposing: Primary screen for SJ-GBM2 cells (AID 1347091); also: potency is read from the fitted curve at half-maximal effect
Method in brief: as §1

[4] = qHTS of pediatric cancer cell lines to identify multiple opportunities for drug repurposing: Primary screen for A673 cells (AID 1347092); also: nearly all actives have a fitted effect of over 45% in size; also: potency is read from the fitted curve at half-maximal effect
Method in brief: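 Cells are plated, rested 5 h, dosed by pintool, incubated 48 h, then lysed with CellTiter-Glo and read by luminescence. DMSO is the neutral control; bortezomib at 2.3 uM final is the positive control.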

[5] = molecular target: T1, Tyrosine-protein phosphatase non-receptor type substrate 1 (Homo sapiens) + Leukocyte surface antigen CD47 (Homo sapiens) (UniProt P78324+Q08722); experiment: CD47-SIRPalpha protein protein interaction - LANCE assay qHTS validation (AID 1347057; active = well fitted curve in the direction sought with a large enough effect in the signal ratio, with a control signal flat, not every such curve was filed as active; the % refers to the signal ratio; also: series mostly up to about 38 µM)
Method in brief: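 Inhibition of soluble CD47/SIRPalpha ectodomain association by titrated compounds, measured as 665/615 nm time-resolved FRET ratio after sequential 30 min room-temperature incubations.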

[6] = molecular target: T1, Tyrosine-protein phosphatase non-receptor type substrate 1 (Homo sapiens) + Leukocyte surface antigen CD47 (Homo sapiens); experiment: CD47-SIRPalpha protein protein interaction - HTRF assay qHTS validation (AID 1347058; active = well fitted curve in the direction sought with a large enough effect in the signal ratio, not every such curve was filed as active; the % refers to the signal ratio; also: series mostly up to about 38 µM)
Method in brief: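 Soluble extracellular domains (6His-CD47, Avi-tag-biotinylated SIRPalpha) in PBS pH 7.4 with 0.05% IGEPAL CA-630. Compounds were preincubated 30 min at RT with CD47 and anti-His-Eu, then SIRPalpha and SAV-XL665 were added. TR-FRET 665/615 ratio.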

[7] = molecular target: T1, Tyrosine-protein phosphatase non-receptor type substrate 1 (Homo sapiens) + Leukocyte surface antigen CD47 (Homo sapiens); experiment: CD47-SIRPalpha protein protein interaction - Alpha assay qHTS validation (AID 1347059);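 also: bead proximity luminescence from CD47 binding SIRPalpha after compound preincubation with SIRPalpha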
Method in brief: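 AlphaScreen signal between CD47-His (12.5 nM) and biotin-SIRPalpha (25 nM) soluble extracellular domains, bead-captured via Ni-NTA and streptavidin. Compounds, in 7-point titrations, met SIRPalpha 30 min before CD47; PBS pH 7.4 with 0.05% IGEPAL.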

[8] = molecular target: Atrial natriuretic peptide receptor 2 (Homo sapiens) (UniProt P20594); experiment: Natriuretic polypeptide receptor (hNpr2) antagonism - Pilot subtype selectivity assay (AID 1347050; calls by dose curve; also: potency is read from the fitted curve at half-maximal effect)
Method in brief: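 Antagonist mode: compounds (LOPAC1280, seven 1:5 dilutions) added 30 min before 1 nM hNppC stimulation of hNpr2-HEK293 cGMP-sensor cells; luminescence read before and 20 min after agonist at ambient temperature.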

[9] = molecular target: Parathyroid hormone/parathyroid hormone-related peptide receptor (Homo sapiens) (UniProt Q03431); experiment: qHTS for PTHR1 Agonists: Optimization Screen against the NCGC LOPAC library (AID 1347079);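 also: GloSensor cAMP luminescence in HEK-293 GP2 cells expressing human PTHR1 with IBMX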
Method in brief: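 HEK-293 GP2 cells, PTHR1 + GloSensor cAMP; 3000 cells/well, o/n. Luciferin + IBMX 0.5mM each (stock), 1 hr 37C. Cpd titration, 1 hr 37C. Lum after 15 min RT. Ctrl M-PTH(1-15) top 10uM.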

[10] = qHTS of pediatric cancer cell lines to identify multiple opportunities for drug repurposing: Primary screen for TC32 cells (AID 1347089); also: nearly all actives have a fitted effect of over 60% in size; also: potency is read from the fitted curve at half-maximal effect
Method in brief: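 Measured quantity: luminescence from CellTiter-Glo, reflecting metabolically active TC32 cells following 48 h of compound. Curves came straight from multi-point titrations, with 8 or 11 points in primary and 11 in confirmatory screening.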

Measured: Potency

Sequence of Parathyroid hormone/parathyroid hormone-related peptide receptor (Homo sapiens) (Q03431 whole entry, looked up): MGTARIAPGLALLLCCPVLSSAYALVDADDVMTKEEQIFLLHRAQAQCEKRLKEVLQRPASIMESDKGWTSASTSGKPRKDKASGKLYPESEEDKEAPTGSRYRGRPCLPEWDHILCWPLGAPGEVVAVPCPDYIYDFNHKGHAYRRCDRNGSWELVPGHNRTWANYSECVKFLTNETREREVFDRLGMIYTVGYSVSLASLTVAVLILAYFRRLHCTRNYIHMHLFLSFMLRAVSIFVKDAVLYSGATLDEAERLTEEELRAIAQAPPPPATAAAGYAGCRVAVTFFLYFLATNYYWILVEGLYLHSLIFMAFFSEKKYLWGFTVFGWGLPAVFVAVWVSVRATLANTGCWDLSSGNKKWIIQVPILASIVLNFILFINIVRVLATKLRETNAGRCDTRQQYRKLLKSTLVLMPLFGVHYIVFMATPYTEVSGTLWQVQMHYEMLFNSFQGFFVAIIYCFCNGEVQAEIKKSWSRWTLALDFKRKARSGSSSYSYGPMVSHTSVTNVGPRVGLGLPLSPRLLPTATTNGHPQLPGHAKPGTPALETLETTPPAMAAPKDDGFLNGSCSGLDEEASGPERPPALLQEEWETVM
Sequence of Atrial natriuretic peptide receptor 2 (Homo sapiens) (P20594 whole entry, looked up): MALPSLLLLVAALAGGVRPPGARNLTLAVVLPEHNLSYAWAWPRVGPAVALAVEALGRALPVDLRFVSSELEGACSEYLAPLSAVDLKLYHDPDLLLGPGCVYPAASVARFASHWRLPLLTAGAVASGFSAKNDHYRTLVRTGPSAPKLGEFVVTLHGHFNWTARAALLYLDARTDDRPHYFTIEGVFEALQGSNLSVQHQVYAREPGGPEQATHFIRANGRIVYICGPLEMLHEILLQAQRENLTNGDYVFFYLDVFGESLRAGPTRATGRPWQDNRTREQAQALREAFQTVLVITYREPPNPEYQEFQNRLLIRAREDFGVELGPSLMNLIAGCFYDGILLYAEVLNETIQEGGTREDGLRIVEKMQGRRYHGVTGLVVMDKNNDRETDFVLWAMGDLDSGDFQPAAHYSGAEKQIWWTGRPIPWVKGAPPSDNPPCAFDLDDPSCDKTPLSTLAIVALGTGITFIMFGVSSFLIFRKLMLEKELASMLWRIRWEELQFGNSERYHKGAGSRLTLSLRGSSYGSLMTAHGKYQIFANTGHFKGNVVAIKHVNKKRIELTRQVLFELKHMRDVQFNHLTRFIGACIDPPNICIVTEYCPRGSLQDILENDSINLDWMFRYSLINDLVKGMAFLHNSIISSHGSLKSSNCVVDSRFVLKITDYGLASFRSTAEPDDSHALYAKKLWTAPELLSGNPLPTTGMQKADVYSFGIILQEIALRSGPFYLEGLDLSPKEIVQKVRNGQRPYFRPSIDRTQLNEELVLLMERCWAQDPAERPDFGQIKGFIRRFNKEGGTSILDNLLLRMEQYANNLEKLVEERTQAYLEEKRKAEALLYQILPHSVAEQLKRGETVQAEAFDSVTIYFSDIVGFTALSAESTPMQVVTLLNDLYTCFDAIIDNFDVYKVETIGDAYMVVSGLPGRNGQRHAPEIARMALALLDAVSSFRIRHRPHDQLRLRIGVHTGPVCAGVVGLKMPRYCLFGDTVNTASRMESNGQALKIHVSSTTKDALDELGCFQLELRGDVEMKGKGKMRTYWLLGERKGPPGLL
T1 sequence (P78324 whole entry, looked up, the tested form may be a part): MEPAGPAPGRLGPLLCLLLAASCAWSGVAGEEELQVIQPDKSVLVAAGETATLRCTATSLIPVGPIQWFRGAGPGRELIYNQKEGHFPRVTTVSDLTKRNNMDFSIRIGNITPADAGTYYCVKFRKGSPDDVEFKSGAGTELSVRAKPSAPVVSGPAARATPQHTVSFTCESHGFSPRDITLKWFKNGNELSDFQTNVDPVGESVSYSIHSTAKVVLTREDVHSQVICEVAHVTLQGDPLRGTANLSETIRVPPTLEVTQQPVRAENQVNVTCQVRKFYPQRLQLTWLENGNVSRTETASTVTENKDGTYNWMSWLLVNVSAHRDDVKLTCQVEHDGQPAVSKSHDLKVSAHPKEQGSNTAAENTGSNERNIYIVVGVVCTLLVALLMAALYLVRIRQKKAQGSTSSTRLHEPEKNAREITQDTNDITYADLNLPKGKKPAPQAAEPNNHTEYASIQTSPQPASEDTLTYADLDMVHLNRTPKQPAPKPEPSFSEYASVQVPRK
T1 sequence (Q08722 whole entry, looked up, the tested form may be a part): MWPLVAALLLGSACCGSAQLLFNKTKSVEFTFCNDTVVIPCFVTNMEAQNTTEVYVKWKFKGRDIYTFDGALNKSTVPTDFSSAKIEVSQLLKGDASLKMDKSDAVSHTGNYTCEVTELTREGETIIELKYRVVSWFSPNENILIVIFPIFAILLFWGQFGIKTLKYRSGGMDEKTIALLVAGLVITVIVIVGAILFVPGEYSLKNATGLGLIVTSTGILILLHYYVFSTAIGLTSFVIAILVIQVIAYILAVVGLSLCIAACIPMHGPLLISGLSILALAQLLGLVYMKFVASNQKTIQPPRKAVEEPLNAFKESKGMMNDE

CN(C)C(=N)N=C(N)N
inactive: [1] | [2] | [3] | [4]

CN(CCOc1ccc(NS(C)(=O)=O)cc1)CCc1ccc(NS(C)(=O)=O)cc1
inactive: [1] | [5] | [6] | [7] | [2] | [4]

NC(CO)C(=O)NNCc1ccc(O)c(O)c1O (stereo not given)
inactive: [8] | [1] | [9] | [10] | [2] | [3]
active: [4] 23.5 µM

CC(C)(C)C(=O)Oc1ccc(S(=O)(=O)Nc2ccccc2C(=O)NCC(=O)O)cc1
inactive: [1] | [5] | [6] | [2] | [3] | [4]

CN(C)CCCN1c2ccccc2CCc2ccc(Cl)cc21
active: [8] 7.36 µM | [4] 0.469 µM
inactive: [1] | [9] | [10]

Cc1ccccc1N1C(=O)c2cc(S(N)(=O)=O)c(Cl)cc2NC1C (stereo not given)
inactive: [8] | [1] | [9] | [10] | [2] | [3] | [4]

CC[C@@]1(O)C(=O)OCc2c1cc1n(c2=O)Cc2cc3c(CN(C)C)c(O)ccc3nc2-1
active: [10] 26.4 nM and 131 nM | [2] 53.1 nM and 296 nM | [4] 26.6 nM and 118 nM
inactive and 41.8 nM (active): [1]

CC#C[C@]1(O)CC[C@H]2[C@@H]3CCC4=CC(=O)CCC4=C3[C@@H](c3ccc(N(C)C)cc3)C[C@@]21C
inactive: [1] | [5] | [9]
active: [2] 469 nM | [4] 26.6 µM and 118 nM

COC(=O)Nc1nc2ccc(C(=O)c3cccs3)cc2[nH]1
235 nM (active) and inactive: [1]
active: [2] 11.8 nM and 106 nM | [4] 0.0059 µM
inactive: [5] | [7] | [9]

CC(COc1ccccc1)N(CCCl)Cc1ccccc1 (stereo not given)
inactive: [8] | [1] | [9] | [2]

CC1(CN2CCC(n3c(=O)[nH]c4ccccc43)CC2)OCc2ccccc2-n2cccc21 (stereo not given)
inactive: [1] | [10] | [2] | [3]

CN1CCC(=C2c3ccccc3CC(=O)c3sccc32)CC1
inactive: [1] | [5] | [6] | [7] | [9] | [10] | [3]

Cn1ccc2cc3c(cc21)CCN3C(=O)Nc1cccnc1
active: [4] 11.8 µM
inactive: [1] | [5] | [6] | [9] | [10] | [2]

CS(=O)(=O)Nc1ccc([N+](=O)[O-])cc1Oc1ccccc1
inactive: [8] | [1] | [9] | [10] | [2] | [4]

O=c1c(O)c(-c2ccc(O)c(O)c2)oc2cc(O)cc(O)c12
inactive: [8] | [1] | [9] | [10]
active: [4] 14.8 µM

CC1(C)O[C@H]2CC(=O)OC[C@]23[C@H]2CC[C@@]4(C)[C@H](c5ccoc5)OC(=O)[C@H]5O[C@]54[C@]2(C)C(=O)C[C@@H]13
inactive: [1] | [10] | [2] | [3] | [4]

C[C@@H]1CC(=O)NN=C1c1ccc(NN=C(C#N)C#N)cc1
active: [2] 26600 nM | [4] 23.5 µM
inactive and 14.8 µM (active): [1]

Cn1c(=O)c2c(ncn2C)n(C)c1=O
inactive: [8] | [1] | [9] | [10] | [2] | [3] | [4]

CN(C)C(=O)C(CCN1CCC(O)(c2ccc(Cl)cc2)CC1)(c1ccccc1)c1ccccc1
inactive: [1] | [5] | [6] | [9]
active: [4] 18.7 µM

Clc1ccc2nsnc2c1NC1=NCCN1
inactive: [8] | [1] | [9] | [10] | [2] | [3] | [4]

Cc1cnc(C(=O)NCCc2ccc(S(=O)(=O)NC(=O)NC3CCCCC3)cc2)cn1
inactive: [8] | [1] | [9] | [2] | [4]

CC(C(=O)O)c1cccc(C(=O)c2ccccc2)c1 (stereo not given)
inactive: [8] | [1] | [9] | [10] | [2] | [3]

Nc1nnc(-c2cccc(Cl)c2Cl)c(N)n1
inactive: [1] | [5] | [6] | [9] | [2] | [3] | [4]

Cc1ccc(-c2cc(C(F)(F)F)nn2-c2ccc(S(N)(=O)=O)cc2)cc1
inactive: [1] | [5] | [2] | [4]

COc1ccc(CCN(C)CCCC(C#N)(c2ccc(OC)c(OC)c2)C(C)C)cc1OC (stereo not given)
inactive: [1] | [9] | [2] | [3] | [4]

O=C1c2c(O)ccc(O)c2C(=O)c2c(NCCNCCO)ccc(NCCNCCO)c21
active: [1] 833 nM | [2] 2.96 µM and 2.66 µM | [3] 332 nM and 422 nM | [4] 590 nM and 168 nM
inactive: [9]

COc1cc2c(c(OC)c1OC)-c1ccc(OC)c(=O)cc1[C@@H](NC(C)=O)CC2
active: [10] 7.5 nM and 1.3 nM | [2] 8.4 nM | [4] 0.0067 µM
inactive: [1] | [5] | [9]

Fc1ccc([C@@H]2CCNC[C@H]2COc2ccc3c(c2)OCO3)cc1
inactive: [1] | [5] | [9] | [10] | [2]

Cc1cn([C@H]2C[C@H](N=[N+]=[N-])[C@@H](CO)O2)c(=O)[nH]c1=O
inactive: [8] | [1] | [9] | [10] | [2] | [3]

CC(=O)OCC(CCn1cnc2cnc(N)nc21)COC(C)=O
inactive: [1] | [5] | [6] | [10] | [2] | [3] | [4]

O=C1N(c2ccccc2)c2ccccc2C1(Cc1ccncc1)Cc1ccncc1
inactive: [1] | [5] | [6] | [7] | [9] | [10] | [2] | [3] | [4]

CC1COc2c(N3CCN(C)CC3)c(F)cc3c(=O)c(C(=O)O)cn1c23 (stereo not given)
inactive: [8] | [1] | [9] | [10] | [2]
